High-throughput results from PubChem BioAssay.
A selection: hits, their analogues and other compounds. The true share with any hit is near 8.7%.
VACV mCherry inh = vaccinia inhibition (mCherry reporter); Vaccinia virus mCherry reporter infection, fluorescence; AID 720579; actives 0.63% (n = 310,000); Potency, µM (top dose mostly 36.5 µM), for inactives: top-dose activity change, negative = inhibition, hits mostly inhibitors; calls by dose curve; tested in A549 cells; further: nearly all actives have a fitted effect of over 35% in size
Pf growth 96h = P. falciparum growth inhibition at 96 hours; Potency, µM (series often up to 28.7 µM), without a hit: at the highest dose activity change, negative = inhibition, actives largely listed as inhibitors; P. falciparum luciferase reporter growth, 96 h; AID 504834; actives 6.9% (n = 320,000)
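Parasite growth measured via integrated firefly luciferase reporter in P. falciparum. Infected erythrocytes at 2% hematocrit, 0.05% parasitemia final were treated 96 hours at 37 C under 5% CO2, and luminescence was read.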
Pf growth 48h = inhibits P. falciparum growth in the first generation, 48 h | P. falciparum luciferase growth in erythrocytes, 48 h | Potency, µM (top dose mostly 28.7 µM), without a hit: at the top dose activity change, negative = inhibition, hits mostly inhibitors | actives 5.9% (n = 310,000) | AID 504832
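Here the parasites carry a stable luciferase gene and grow inside erythrocytes in Albumax-based RPMI medium with compound for one erythrocytic cycle. Activity is scored as loss of luminescent signal.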
AMA1-RON2 inh = AMA1-RON2 (P. falciparum) interaction inhibition | AlphaScreen AMA1-biotinylated RON2 peptide binding | Potency, µM (top dose mostly 58.2 µM), without a hit: at the top dose activity change, negative = inhibition, hits mostly inhibitors | actives 0.2% (n = 360,000) | AID 720542;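 further: 0% = vehicle wells and -100% = peptide control; nearly all actives have a fitted effect of over 45% in size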
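AMA1 (3D7) with his tag at 25 nM final met compounds first, then biotinylated RON2 peptide at 25 nM; detection used donor plus acceptor beads, 10 µg/mL apiece, read by AlphaScreen after 30 min at room temperature.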
Vaccinia Venus = inhibitors of vaccinia virus (Venus reporter); AID 720580; actives 0.46% (n = 330,000); Potency, µM (highest dose often 36.5 µM), without a hit: at the highest dose activity change, negative = inhibition, actives largely listed as inhibitors; Vaccinia virus Venus reporter expression, fluorescence; calls by dose curve; tested in A549 cells; further: nearly all actives have a fitted effect of over 30% in size
* = called active by the depositor; i = inactive; ? = inconclusive; . = not tested or not shown; [ ] = remark or other dose. Unless noted, the call rests on the fitted dose curve; in most records, active means well fitted curve in the direction sought with a large enough effect; inconclusive means small, poorly fitted or top-dose-only effect, or another doubt; inactive means no such curve, though single readings can be large; an effect the other way counts as inactive or inconclusive. Unless noted, on the % scale 0 is the no-effect control and ±100 the full control effect; potency means the concentration at half of the fitted maximal effect.

SMILES | VACV mCherry inh | Pf growth 96h | Pf growth 48h | AMA1-RON2 inh | Vaccinia Venus
CCN(CC)CC(=O)N1c2ccccc2CCc2ccc(NC(=O)c3cc(OC)c(OC)c(OC)c3)cc21 | -5.5% | 9.28µM* | 11.7µM* | -10.4% | -1.5%
O=C(Nc1cccnc1)c1cc(-c2cccc(Br)c2)nc2ccccc12 | -17.3% | 1.0% | 3.7µM* | -2.5% | -6.4%
CC(C)n1ncc2c(C(=O)Nc3cccc(S(=O)(=O)N(C)C)c3)cc(C3CC3)nc21 | -17.1% | ? | 11.7µM* | -1.8%[11.6 µM] | -24.0%
S=C(NCCc1c[nH]c2ccccc12)NC1CCCCC1 | -17.8% | -1.8% | 23.5% | -14.1% | -9.9%
COc1ccc(C)cc1NC(=O)C1CCCN(c2ncnc3onc(C)c23)C1 (stereo not given) | i | . | . | . | -18.2%
O=C(NC(CC(=O)N1CCN(c2ccccc2O)CC1)c1ccccc1)c1ccccc1Cl (stereo not given) | -21.9% | ? | 10.4µM* | 31.7% | -14.6%
COC(=O)CC1C(=O)NCCN1C(=O)CSc1nc2ccc([N+](=O)[O-])cc2s1 (stereo not given) | -21.6% | ? | 10.4µM* | 6.5% | -13.9%
CC(C)C(NC(=O)c1ccccn1)c1nnc2n1CCN(Cc1ccc3ccccc3c1)CC2 (stereo not given) | i | . | . | . | -14.5%
COc1ccc(NC(=O)c2c(NCc3ccc(C)o3)sc3c2CCCCC3)c(OC)c1 | -6.6% | . | . | . | 0.7%
Cn1c(=O)n(C)c2cc(N3CCOCC3)c(NC(=O)c3ccc(Cl)cc3)cc21 | -14.6% | . | . | . | -0.3%
CC(=O)N1c2ccc(S(=O)(=O)NCCc3cccc(C)c3)cc2CC1C (stereo not given) | -5.8% | . | . | . | -11.6%
CN(Cc1ccccc1)C(=C(Cl)Cl)/C(=C1/NCCN1Cc1ccc(Cl)nc1)[N+](=O)[O-] | ? | 9.28µM* | . | -4.0% | ?
O=C(CCc1nc(-c2cccs2)no1)Nc1ccccc1[N+](=O)[O-] | -9.4% | . | . | . | -7.2%
CC(=O)c1cccc(NC(=O)COc2ccccc2C(=O)Nc2ccccc2)c1 | -14.1% | . | . | . | -12.4%
Cc1ccc(N(CC(=O)NCCc2ccc(Cl)cc2)S(=O)(=O)N(C)C)cc1 | -14.7% | . | . | . | -11.7%
CC(NCc1cccs1)c1ccccc1 (stereo not given) | . | 11.7µM* | 36.4% | -10.2% | .
O=C(COC(=O)c1ccncc1)NCCCc1ccccc1 | i | 8.9% | 22.5% | -4.2% | 3.6%
CCOc1c(Br)cc(CNc2ccc(N3CCN(C(C)=O)CC3)cc2)cc1OC | ? | ? | 71.6% | -14.5% | 11.8%[7.34 µM]
COc1cc(Cl)c(CN2CCC(CCC(=O)NC3CC3)CC2)cc1OC | . | ? | -0.4% | -1.3% | .
CCOc1nc(NCCC2=CCCCC2)nc(N2CCOCC2)n1 | ? | 4.3% | 11.3% | -20.2% | 2.6%
NC(=S)NCCC[C@H](N)C(=O)O | i | . | . | . | -11.8%[87.9 µM]
O=c1[nH]c(=O)n(Cc2ccccc2)c2nc(-c3ccc(Oc4ccc(F)cc4)c([N+](=O)[O-])c3)n(CCO)c12 | -20.7% | ? | 13.1µM* | -20.7% | 10µM*
CCN(CC)S(=O)(=O)c1ccc(N2CCOCC2)c(NS(=O)(=O)c2ccc(C(C)C)cc2)c1 | -9.1% | 1.47µM* | 2.94µM* | 10.9% | -5.6%
O=c1c2cc3c(nc2ncn1Cc1ccccc1F)CCCC3 | -9.4% | . | . | . | 7.6%
Cc1ccccc1C(=O)N1CCc2c(cnc(C)c2CNC(=O)CN2CCCCC2)C1 | -19.5% | . | . | . | -4.5%
SMILES | VACV mCherry inh | Pf growth 96h | Pf growth 48h | AMA1-RON2 inh | Vaccinia Venus
O=C(Cn1cc(C(=O)C2CCCCC2)c2ccccc21)Nc1ccccc1Cl | -7.5% | . | . | . | -14.2%
COc1cccc(N2CCN(C(=O)CCc3nnc4ccc(N5CCCC5)nn34)CC2)c1 | ? | ? | ? | -9.0% | -13.1%
COc1ccc(C(=O)Nc2ccncc2)cc1[N+](=O)[O-] | . | 41.2% | 8.28µM* | 6.6% | .
C=CCN(c1ccccc1)S(=O)(=O)c1cccc(C(=O)NCC(c2ccccc2OC)N2CCCC2)c1 (stereo not given) | ? | ? | ? | -3.9% | -29.8%
COCCCn1c(-c2cccc(Cl)c2)nc2c1c(=O)[nH]c(=O)n2Cc1ccccc1 | 6.3% | 10.4µM* | 11.7µM* | -9.1% | -5.3%
CN(C)C(=O)CCC(=O)N1CCCC(C(=O)c2ccc(C(F)(F)F)cc2)C1 (stereo not given) | -2.3% | 4.8% | 5.7% | -8.8% | -8.5%
Cn1cc(-c2cc3n(n2)CCC(=O)N3CC(=O)O)c2ccccc21 | -3.9% | . | . | . | 0.0%
CC1C(=O)N2CCCc3cc(NC(=O)C(=O)NCCc4c[nH]c5ccccc45)cc1c32 (stereo not given) | -4.0% | 4.15µM* | 1.47µM* | -26.1% | -24.6%
O=C1[C@@H]2Cc3c([nH]c4ccccc34)C(c3ccccc3)N2C(=O)CN1C1CCN(Cc2ccccc2)CC1 (stereo not given in full) | ? | 0.738µM* | 9.4%[0.00184 µM] | -27.2% | ?
CCOC(=O)c1ccc(NC(=O)CCCn2nc(C)c3sc4ccccc4c3c2=O)cc1 | -7.9% | . | . | . | -1.7%
CCCCN(C)C(=O)CCCCn1c(=O)[nH]c2cc(OCC)c(OCC)cc2c1=O | ? | ? | 10.4µM* | -11.4% | -27.9%
COc1cc(-c2nn3c(COc4ccccc4)nnc3s2)cc(OC)c1OC | . | . | -20.2% | -0.7% | .
COc1ccc(OC)c(C2C=C(C34CC5CC(CC(C5)C3)C4)NC(=S)N2)c1 (stereo not given) | -20.0% | 2.62µM* | 8.28µM* | -19.5% | -17.7%
CCOc1ccc2nc(NC(=O)CS(=O)(=O)c3ccccc3)sc2c1 | . | 5.22µM* | 39.2% | -4.5% | -16.2%
O=C(Cn1cc2ccccc2n1)N1CCOc2ccc(C(O)C3CCCCC3)cc2C1 (stereo not given) | -21.1% | . | . | . | -7.6%
COc1ccc(N(C(=O)C2COc3ccccc3O2)C(C(=O)NC2CCCCC2)c2ccccc2)cc1OC (stereo not given) | -11.3% | ? | 7.38µM* | -11.3% | -8.4%
C=CCOc1c(Br)cc(CNc2ccc(NC(=O)CCC)cc2)cc1OCC | . | 61.1% | 49.6% | -17.4% | ?
CCn1c(-c2cc(-c3cccc(OC)c3)nc3ccccc23)n[nH]c1=S | . | . | -28.0% | 35.2% | .
CCOC(=O)C(CC)(CC)C(=O)/C=C/c1ccc(Br)cc1 | ? | ? | 14.7µM* | 24.1% | ?
O=C(NC1CCCCC1)/C(=C/c1ccc(Cl)cc1)NC(=O)c1ccccc1 | i | . | . | . | -2.5%
COc1ccc(-c2csc(N(CCCN(C)C)C(=O)c3ccccc3Cl)n2)cc1 | 11.2µM* | . | . | -4.7% | ?
CCOC(=O)Nc1ccc(OC)c([N+](=O)[O-])c1 | -12.3% | -0.2% | 14.7µM* | 4.4% | -7.4%
Cc1nn(-c2ccccc2)c2sc(C(=O)N(CC(=O)NC3CCCC3)Cc3ccco3)cc12 | ? | ? | 11.7µM* | -5.7% | ?
CCOC(=O)Nc1ccc2c(c1)N(C(=O)CN(CC)CC)c1ccccc1CC2 | i | ? | ? | 0.2% | -11.5%
CN(C)S(=O)(=O)c1ccc(Cl)c(C(=O)Nc2nc3ccccc3[nH]2)c1 | -7.3% | ? | -15.2% | 98.1% | -14.6%
